# Measured values reported in PubChem BioAssay AID759 (NMMLSC, 2007).
# The campaign covered roughly 190,000 compounds. About 270 (0.14%) were called active. Another 2% or so got no clear call; they are omitted. The full list was thinned out, with actives kept by preference. Values without a mark were called inactive.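 Rule for the calls: active = GTP binding activity at least 20% away from the 100% baseline, either lowered as inhibitor or raised as activator; inconclusive = flagged as likely green fluorescent, judged across all proteins in the well; inactive = the rest.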
# Molecular target: GTPase HRas (Homo sapiens) (UniProt P01112)
# Sequence (P01112 whole entry, looked up): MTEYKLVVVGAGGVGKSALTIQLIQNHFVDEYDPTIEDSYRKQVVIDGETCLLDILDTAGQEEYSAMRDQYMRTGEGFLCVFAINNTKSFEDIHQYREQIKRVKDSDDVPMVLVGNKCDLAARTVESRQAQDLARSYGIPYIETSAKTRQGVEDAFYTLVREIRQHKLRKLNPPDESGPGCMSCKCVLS
# Assay: modulators of GTP binding to HRas wildtype, primary screen, biochemical, bead-based flow cytometry, multiplex (AID 759);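 note: 0% = unlabeled GTP competition control and 100% = no-compound control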
# Conditions: GST-Ras wt beads, Bodipy-FL-GTP binding, at 10 µM, actives lie on both sides
row,Compound,GTP binding activity
1,CCOc1ccc(OCc2cccc(C(=O)N(CC)CC)c2)cc1,98%
2,COc1ncnc2sc3c(c12)CCCC3,103%
3,CCOC(=O)c1c(-c2cccc(N)c2)cn2ccccc12,99%
4,CCNC(=O)CC1C(=O)N(c2ccc(F)cc2)C(=O)N1Cc1cccs1 (centres undefined),100%
5,COc1ccc(S(=O)(=O)N2CCOCC2)cc1C(=O)Nc1nc2ccccc2s1,75% (active)
6,CC(C)(C)n1nc2c(c1NC(=O)c1cc3ccccc3o1)CSC2,96%
7,O=c1/c(=C/c2ccc(CNS(=O)(=O)c3ccccc3)o2)sc2n1CCN=2,78% (active)
8,O=C1N/C(=N\N=C\c2ccco2)SC1Cc1ccc(F)cc1 (centres undefined),97%
9,Cc1ccc(S(=O)(=O)N2CCN(C(=O)c3cccs3)CC2)cc1,93%
10,O=C(Nc1cccc(Cl)c1)c1cc([N+](=O)[O-])ccc1N1CCN(CCO)CC1,97%
11,CN(CC(=O)NC1CCCC1)S(=O)(=O)c1cnc[nH]1,104%
12,Cc1ccc2c(Cl)c(C(=O)Nc3nn[nH]n3)sc2c1,100%
13,CCOC(=O)C1(CCOC)CCN(Cc2ccc(C(=O)OC)cc2)CC1,98%
14,CN(Cc1cc2cc(F)ccc2[nH]1)Cc1nc(-c2cnccn2)no1,98%
15,C=CCNc1nc(Nc2ccc(Cl)cc2)nc(OC)n1,104%
16,CSc1ncccc1C(=O)NC1CCCCCC1,98%
17,O=C(CCCc1ccccc1)NCc1ccccc1,94%
18,CC(=O)c1ccc(N=C2SCCCN2C(=O)C2CCCCC2)cc1,97%
19,C/C=N/NC(=O)CCCC(=O)N/N=C/C,103%
20,COc1cc(/C=N/Nc2ccc(C)cc2)cc(Br)c1O,96%
21,Cc1[nH]c2c(C(=O)N3CCCC(CCC(=O)NCc4ccccc4F)C3)cccc2c1C (centres undefined),106%
22,CCOC(=O)c1cc2c(=O)[nH]c(C(Cl)(Cl)Cl)nc2o1,100%
23,Cc1ccc(CN(Cc2cccnc2)C(=S)Nc2cccc(Cl)c2C)cc1,95%
24,CCc1ccc(CN(C)Cc2nc(Cc3ccccc3)no2)nc1,98%
25,CN(C)c1ccc(NC(=O)CSc2n[nH]c(-c3ccco3)n2)cc1,94%

row,Compound,GTP binding activity
1,CCc1ccc(CN2C(=O)c3ccccc3C2C(=O)NCC2CCCO2)cc1 (centres undefined),96%
2,CN(C(=O)CSc1nncc2ccccc12)C1CCCCC1,96%
3,O=C(O)CC1S/C(=N\N=C/c2ccccc2O)N(c2ccc(O)cc2)C1=O (centres undefined),97%
4,COc1ccc(C(=O)NC(=S)Nc2ccc(Cl)cn2)cc1OC,99%
5,Cc1ccc(S(=O)(=O)N(C)c2ccc(OCC(=O)NC3=NCCS3)cc2)cc1,99%
6,CNC(=O)NC(=O)CSc1nnc(-c2ccc(F)cc2)n1CC1CCCO1 (centres undefined),97%
7,CCOC(=O)CN1CCC(c2ccccc2)CC1,98%
8,FC(F)(F)c1cccc(Cc2noc(CN3CCC(N4CCCCC4)CC3)n2)c1,104%
9,CCOC(=O)c1cnc2c(c(C)nn2CC)c1Cl,96%
10,COc1ccc(Cc2nnc(NC(=O)c3cc(OC)c(OC)c(OC)c3)s2)cc1OC,94%
11,CC1(C)CC(=O)C(CC(=O)N2CCC(Cc3ccccc3)CC2)C(=O)C1,96%
12,CCSc1nc(C)c(CCOc2cccc(C)c2)c(=O)[nH]1,98%
13,Cc1cccn2c(CN(C)C3CCCc4ccccc43)c(C(=O)N3CCOCC3)nc12 (centres undefined),98%
14,CSc1ncccc1C(=O)N1CCCC(CCC(=O)NCc2ccccc2F)C1 (centres undefined),100%
15,COC(=O)Cc1c(O)ccn(Cc2cccc(C(F)(F)F)c2)c1=O,96%
16,C=CCN(CC=C)S(=O)(=O)c1ccc(C(=O)Nc2nc3c(s2)CCc2ccccc2-3)cc1,32% (active)
17,C=CCNC(=O)CC12CC3CC(C1)CC(CC(=O)NCC=C)(C3)C2,99%
18,O=C(NCc1ccncc1)C(=O)NCc1ccco1,97%
19,Cc1ccc(NC(=O)CSc2nc(CSc3ccc(C)cc3)cc(=O)[nH]2)cc1,95%
20,CN(/C(=N/S(=O)(=O)c1cccs1)c1ccccc1)c1ccc(O)cc1,88%
21,Cc1ccc(C(=O)O)cc1NC(=O)c1ccc(Cn2nc(C)c(Cl)c2C)o1,100%
22,Cc1ccc(NC(=S)N(CCN(C)C)Cc2cccs2)cc1C,93%
23,Cn1c(-c2ccc(F)cc2)cnc1SCC(=O)NNC(=O)Cc1ccccc1,99%
24,O=C(CCN1CCCCC1)N=Nc1c(O)[nH]c2ccccc12,98%
25,COc1cc2nc(CN(C)Cc3ccc(F)cc3)[nH]c(=O)c2cc1OC,97%

row,Compound,GTP binding activity
1,C=CCn1c(COc2ccc(F)cc2)nnc1SCC(=O)Nc1cccc(S(N)(=O)=O)c1,96%
2,CCC(CC)NC(=O)CSc1nnc(-c2c[nH]c3ccccc23)o1,92%
3,Cc1cc(OC(=O)c2ccccc2)c([N+](=O)[O-])c(=O)[nH]1,101%
4,CCOC(=O)c1sc(NC(=O)c2cc(S(=O)(=O)N3CCOCC3)ccc2C)nc1C,100%
5,CCn1c(SCc2cc(=O)n3ccsc3n2)nc2ccccc21,102%
6,NC(=O)COc1ccc(C23CC4CC(CC(C4)C2)C3)cc1,95%
7,O=C1CCC/C(=N\NC(=O)NC2CCCCC2)C1,97%
8,CCOc1ccccc1/C=N/NC(=O)CNC(=O)COc1ccccc1,97%
9,CCCN(CC(=O)Nc1ccc(C(N)=O)cc1)CC(=O)Nc1ccccc1C,96%
10,Cc1ccc(CC(=O)Nc2cccc(C#N)c2)cc1,98%
11,Nc1ncnc(Nc2cccc(Cl)c2Cl)n1,97%
12,NC(=O)c1ccccc1NC(=O)c1ccccc1F,101%
13,COCCN(CCOC)S(=O)(=O)c1ccc(C(=O)Nc2nc3c(s2)CCc2ccccc2-3)cc1,104%
14,O=C(O)/C=C/c1cn(Cc2ccccc2)nc1-c1cccs1,120% [activator] (active)
15,CCOC(=O)C1CCCN(C(=O)/C=C/c2ccc(OC)cc2)C1 (centres undefined),91%
16,O=C(COc1ccccc1Cl)Nc1ccc(C(=O)c2ccc(C(=O)O)cc2)cc1,100%
17,COc1ccc(S(=O)(=O)N2CCOCC2)cc1NC(=O)CSc1ncnc2ccccc12,93%
18,CSc1nsc(SC)c1NC(=O)OC1CCCCC1,39% (active)
19,O=C(COC(=O)c1cnc(Cl)c(Cl)c1)NCc1ccco1,97%
20,CN1C(=O)/C(=N/OC(=O)c2ccccc2Br)c2ccccc21,91%
21,Cc1nc(CN2CCN(C(=O)CCc3nnc(Cc4c[nH]c5ccccc45)o3)CC2)cs1,95%
22,COc1ccc(/C=C/CN2CCN(Cc3ccc(C)cc3)C(CCO)C2)cc1 (centres undefined),105%
23,C=CCOC(=O)C1=C(C)N=C2SCCC(=O)N2C1/C=C/c1ccccc1OC (centres undefined),99%
24,O=C(CN(C(=O)c1csnn1)c1cccc(F)c1)NCc1ccc(F)cc1,99%
25,CCCCn1nc(C(=O)Nc2ccc(S(=O)(=O)Nc3ncccn3)cc2)c2ccccc2c1=O,98%

row,Compound,GTP binding activity
1,O=C(CC1C(=O)NCCN1CC(c1ccccc1)c1ccccc1)NCCc1cn[nH]c1 (centres undefined),99%
2,O=C(CNCc1ccc(Cl)cc1)Nc1cccc(C(=O)O)c1,95%
3,COc1cccc(NCCC(=O)c2cccc([N+](=O)[O-])c2)c1,97%
4,O=C1CN(C(=O)CN2C(=O)NC3(CCCCC3)C2=O)c2ccccc2N1,98%
5,COC(=O)c1nn(-c2cccc(Cl)c2)ccc1=O,97%
6,COc1cc(C(=O)N[C@@H](C)C(=O)NCc2ccco2)cc(OC)c1OC,98%
7,CN1CCN(CCCCOc2ccccc2-c2ccccc2)CC1,99%
8,O=C(O)CCCCCNc1ncnc2ccc(Br)cc12,97%
9,CCOCC(=O)Nc1ncc(S(=O)(=O)c2ccc([N+](=O)[O-])cc2)s1,91%
10,O=C(OCC1O[C@@H](OC(=O)c2cc(O)c(O)c(O)c2)[C@@H](OC(=O)c2cc(O)c(O)c(O)c2)[C@@H](OC(=O)c2cc(O)c(O)c(O)c2)[C@@H]1OC(=O)c1cc(O)c(O)c(O)c1)c1cc(O)c(O)c(O)c1 (some centres undefined),79% (active)
11,O=C(CC12CC3CC(CC(C3)C1)C2)NCc1ccco1,96%
12,COc1cccc(C(=O)Nc2cccnc2)c1OC,98%
13,CCn1cc(-c2cc(C(=O)O)on2)c(C)n1,95%
14,CC(CC(=O)O)CC(=O)NNC(=O)c1cccc(Br)c1 (centres undefined),95%
15,COC(=O)C1=C(C)NC(=O)/C1=C/c1ccc(CNS(=O)(=O)c2ccc(C)cc2)o1,97%
16,Cc1cccc(C(=O)N2CCC(c3nc4ccccc4s3)CC2)c1,95%
17,CN(C)C(=O)CSc1n[nH]c(-c2ccco2)n1,94%
18,C=CCN(CC=C)S(=O)(=O)c1ccc(C(=O)Nc2sc3c(c2C(N)=O)CCCCC3)cc1,103%
19,C=C(C)C1CC=C(C)/C(=N/NC(=O)CCCNc2cccc(C)c2)C1 (centres undefined),96%
20,Cc1ccc(SCCC(=O)NCc2ccccn2)cc1,99%
21,Cc1[nH]c2ccccc2c1-c1ccc(Cl)nn1,96%
22,COc1ccc(C(=O)NC(Cc2ccc(OC(=O)c3ccc(OC)cc3)cc2)C(=O)O)cc1 (centres undefined),90%
23,CCN(CC)c1ccc2c(Nc3ccccc3)c(C=O)c(=O)oc2c1,93%
24,Cc1ccc(CSc2nc3[nH]ncc3c(=O)[nH]2)cc1,78% (active)
